# Test results published in PubChem BioAssay (NCI).
# About 83,000 compounds went through this panel and 20% of them were active in at least one assay; those are over-represented in the sample as a whole.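 Cell lines were cultured in 96-well plates, exposed to a single compound concentration, and assessed for percent growth 48 hours later.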 A number with no mark means an inactive call. Activity calls are given as the source filed them. How the source made its calls: active means growth percent below 10; inactive means the rest. *1 amine or outer side, *2 acyl side, *3 side chain or, on linkers, in order; H or OH if unused. Where a SMILES comes first, the peptide text is derived from it. Bridges are numbered along the chain shown (N, C = ends). Roman numbers before positions name the chains, in order. [ ]: non-standard residue; d: D form. Actinocin(1to9) = Cc1c2oc3c(C)ccc(C(=O)[*:2])c3nc-2c(C(=O)[*:1])c(N)c1=O; NMeV = CN[CH](C(=O)O)C(C)C; Sar = CNCC(=O)O
# How the values were obtained:
# Assay in all cases: NCI-60 one-dose screen, 48 h (100 = growth as untreated, 0 = no growth, -100 = all killed)
# Conditions in all cases: 10 µM unless noted
# [1] = system: NCI-H23 lung
# [2] = system: NCI-H226 lung
# [3] = system: NCI-H322M lung
# [4] = system: HOP-62 NSCLC
# [5] = system: NCI-H460 lung
# [6] = system: HOP-92 NSCLC
# [7] = system: NCI-H522 lung
# [8] = system: A549/ATCC NSCLC
# [9] = system: 786-0 renal
# [10] = system: COLO 205 colon
# [11] = system: DU-145 prostate
# [12] = system: K-562 leukemia
# [13] = system: MALME-3M melanoma
# [14] = system: MDA-MB-231 breast
# [15] = system: RXF 393 renal
# [16] = system: SF-268 CNS
# [17] = system: SF-295 CNS
# [18] = system: SF-539 CNS
# [19] = system: UACC-257 melanoma
# [20] = system: M14 melanoma
SMILES,growth [1],growth [2],growth [3],growth [4],growth [5],growth [6],growth [7],growth [8],growth [9],growth [10],growth [11],growth [12],growth [13],growth [14],growth [15],growth [16],growth [17],growth [18],growth [19],growth [20]
COc1cc(/C=C/C(=O)CC(=O)/C=C/c2ccc(O)c(OC)c2)ccc1O,21.1%,88.1%,78.3%,40.9%,47.4%,71.9%,-22.5% (active),63.8%,16.7%,86.3%,40.6%,12.5%,60.3%,82.3%,20.3%,44.9%,102%,14.8%,53.6%,7.15% (active)
O=Nc1ccc2ccccc2c1O,56.6%,102%,103%,95.2%,97.5%,90.1%,74.7%,87.1%,98%,75.1%,94.3%,80.9%,63.4%,54.6%,93.8%,91.6%,83%,108%,18.3%,–
Cc1cc(C(=C2C=CC(=Nc3ccccc3)C=C2)c2ccc(Nc3ccccc3)cc2)ccc1N,-32.2% (active),-84.4% (active),-34.4% (active),-85.2% (active),-83.9% (active),-92.9% (active),-81.3% (active),-91.9% (active),-84.1% (active),-65.1% (active),-97.2% (active),14.1%,-63.6% (active),-56% (active),-93.7% (active),-68.7% (active),-71.9% (active),-60.8% (active),-91.6% (active),–
O=[N+]([O-])c1ccc(C(Br)c2ccc([N+](=O)[O-])cc2)cc1,79.5%,99.6%,114%,105%,102%,86.1%,-40.3% (active),100%,108%,88.3%,111%,25.4%,101%,93.8%,117%,84.8%,80.6%,110%,98.1%,22.6%
"CCC(C)C1NC(=O)C(NC(=O)c2c3nc4c(C(=O)NC5C(=O)NC(C(C)CC)C(=O)N6CCCC6C(=O)N(C)CC(=O)N(C)C(C(C)C)C(=O)OC5C)ccc(C)c4oc-3c(C)c(=O)c2N)C(C)OC(=O)C(C(C)C)N(C)C(=O)CN(C)C(=O)C2CCCN2C1=O (stereo unspecified) (I: TIP[Sar][NMeV] / II: TIP[Sar][NMeV]; ester I:1-I:C, II:1-II:C; linker I:N-II:N via Actinocin(1to9); configuration not given here)",-51.1% (active),-16% (active),-2.5% (active),-43.6% (active),-19.6% (active),-16.6% (active),-45.5% (active),-15.2% (active),-20.8% (active),-67.6% (active),15.5%,1.13% (active),-74.1% (active),-12.7% (active),1.32% (active),-11.7% (active),-11.3% (active),-36.9% (active),-8.32% (active),-95.6% (active)
C[n+]1ccccc1C[n+]1ccccc1,106%,108%,128%,100%,115%,101%,111%,107%,108%,114%,114%,87.8%,118%,122%,115%,96.8%,114%,106%,112%,–
O=C(C[P+](c1ccccc1)(c1ccccc1)c1ccccc1)c1ccccc1,91.9%,99.4%,92.2%,94.7%,97.7%,55.9%,61.4%,90.1%,99.6%,89.6%,102%,84%,110%,84.5%,107%,94.6%,87.4%,104%,101%,106%
CCN(CC)CC(O)c1cc(-c2ccc(Cl)cc2)nc2cc(Cl)ccc12 (stereo unspecified),70.8%,78.5%,79.2%,54.6%,-0.34% (active),19.3%,-70.4% (active),14.6%,46.3%,-73% (active),17.9%,-27.2% (active),43%,-3.65% (active),28.9%,42.1%,31.7%,18%,-59.8% (active),–
